Measured values from PubChem BioAssay.
A number with no mark means an inactive call. For some of these results: Entries with a potency or affinity are not part of this list. The source made the active and inactive calls. Unless noted, the rule behind the calls is not given here.

Tests used:
[1] = antimalarial activity against Dd2 strain (AID 2302;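 active = growth inhibition above 50% at the single 2 µM test dose, taken to imply half-maximal potency below 2 µM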;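 note: 0% = DMSO untreated growth and 100% = chloroquine plus artemisinin killed control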); conditions: P. falciparum Dd2 in RBCs, LDH growth readout, 72 h; at 2 µM; active compounds read high
[2] = HepG2 cytotoxicity, primary screen, cytotoxicity control for P. falciparum antimalarial project, cell-based, ATP luminescence (AID 2303;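 active = inhibition above 50%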;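 note: 0% = DMSO wells and 100% = digitonin-killed cells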); conditions: HepG2 viability, 24-48 h, at 10 µM, active compounds read high
[3] = biological target: L-lactate dehydrogenase (Plasmodium falciparum (isolate CDC / Honduras)) (UniProt Q27743); assay: PfLDH activity inhibition – cell lysate, 3D7 strain, counter-screen for P. falciparum growth inhibition project (AID 2304);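 note: 0% = vehicle and 100% = reference inhibitor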; conditions: P. falciparum 3D7 crude extract, LDH APAD/NBT absorbance; at 2 µM; active compounds read high
[4] = inhibition of 3D7 malaria parasite growth – strain 3D7 (AID 2306);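 note: 0% = DMSO wells and 100% = chloroquine plus artemisinin control wells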; conditions: P. falciparum 3D7 erythrocytic growth, LDH absorbance, 72 h; at 2 µM; active compounds read high
[5] = biological target: Calcium-dependent protein kinase 1 (Plasmodium falciparum (isolate 3D7)) (UniProt P62344); assay: PfCDPK1 kinase inhibitors, biochemical, TCAMS library (AID 1159585; cut-off not given, nearly all actives have IC50 up to about 0.98 µM;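 note: inhibitors leave more ATP so luminescence rises with inhibition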); conditions: recombinant PfCDPK1, Kinase-Glo ATP depletion luminescence
[6] = biological target: Plasmodium falciparum protein kinase 6 (PK6, PF3D7_1337100) (UniProt Q8IDW1); assay: PfPK6 kinase inhibitors, biochemical, TCAMS library (AID 1159586); conditions: recombinant PfPK6, Kinase-Glo ATP depletion luminescence
[7] = biological target: Protein kinase 7 (PK7), Plasmodium falciparum 3D7 (PF3D7_0213400) (UniProt Q7YTF7); assay: inhibition of Plasmodium PK7 catalytic activity – biochemical, TCAMS antimalarial set, Kinase-Glo luminescence (AID 1159587); conditions: recombinant PfPK7, Kinase-Glo ATP depletion luminescence
[8] = biological target: Calcium-dependent protein kinase 4 (Plasmodium falciparum (isolate 3D7)) (UniProt Q8IBS5); assay: PfCDPK4 kinase inhibitors, biochemical, TCAMS library (AID 1159588; cut-off not given, nearly all actives have IC50 up to about 0.91 µM); conditions: recombinant PfCDPK4, Kinase-Glo ATP depletion luminescence
Calcium-dependent protein kinase 4 (Plasmodium falciparum (isolate 3D7)), sequence (Q8IBS5 whole entry, looked up): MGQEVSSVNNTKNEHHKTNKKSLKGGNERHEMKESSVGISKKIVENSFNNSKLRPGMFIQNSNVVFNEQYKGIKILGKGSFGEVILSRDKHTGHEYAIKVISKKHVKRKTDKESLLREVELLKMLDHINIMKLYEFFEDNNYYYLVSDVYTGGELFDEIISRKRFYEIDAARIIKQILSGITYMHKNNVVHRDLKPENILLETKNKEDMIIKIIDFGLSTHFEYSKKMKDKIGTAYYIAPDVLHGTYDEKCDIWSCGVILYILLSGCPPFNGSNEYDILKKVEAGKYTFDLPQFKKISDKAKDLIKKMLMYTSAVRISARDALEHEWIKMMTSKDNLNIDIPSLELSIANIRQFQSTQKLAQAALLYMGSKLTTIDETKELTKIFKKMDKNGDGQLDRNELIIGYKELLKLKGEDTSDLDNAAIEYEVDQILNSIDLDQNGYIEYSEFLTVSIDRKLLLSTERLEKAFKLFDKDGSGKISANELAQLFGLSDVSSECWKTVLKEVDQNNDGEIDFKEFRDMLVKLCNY

Protein kinase 7 (PK7), Plasmodium falciparum 3D7 (PF3D7_0213400), sequence (Q7YTF7 1-343): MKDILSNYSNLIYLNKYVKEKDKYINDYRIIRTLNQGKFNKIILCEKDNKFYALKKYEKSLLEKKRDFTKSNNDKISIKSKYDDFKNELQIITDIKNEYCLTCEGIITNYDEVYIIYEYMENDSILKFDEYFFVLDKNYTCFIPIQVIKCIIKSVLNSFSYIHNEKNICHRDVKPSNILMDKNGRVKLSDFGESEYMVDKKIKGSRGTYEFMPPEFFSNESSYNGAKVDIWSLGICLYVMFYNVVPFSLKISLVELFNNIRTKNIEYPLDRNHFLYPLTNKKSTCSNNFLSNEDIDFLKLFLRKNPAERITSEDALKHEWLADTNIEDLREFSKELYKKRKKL
L-lactate dehydrogenase (Plasmodium falciparum (isolate CDC / Honduras)), sequence (Q27743 whole entry, looked up): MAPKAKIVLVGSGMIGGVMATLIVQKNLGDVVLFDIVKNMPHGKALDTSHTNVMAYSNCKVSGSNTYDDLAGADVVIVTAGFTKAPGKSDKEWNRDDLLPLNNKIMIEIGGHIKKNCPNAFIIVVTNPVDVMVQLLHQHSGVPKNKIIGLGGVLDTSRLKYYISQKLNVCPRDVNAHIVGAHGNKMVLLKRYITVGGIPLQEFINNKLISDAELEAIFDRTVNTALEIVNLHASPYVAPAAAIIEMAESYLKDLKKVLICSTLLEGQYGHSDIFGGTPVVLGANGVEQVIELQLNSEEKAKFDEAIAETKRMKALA
Plasmodium falciparum protein kinase 6 (PK6, PF3D7_1337100), sequence (Q8IDW1 1-305): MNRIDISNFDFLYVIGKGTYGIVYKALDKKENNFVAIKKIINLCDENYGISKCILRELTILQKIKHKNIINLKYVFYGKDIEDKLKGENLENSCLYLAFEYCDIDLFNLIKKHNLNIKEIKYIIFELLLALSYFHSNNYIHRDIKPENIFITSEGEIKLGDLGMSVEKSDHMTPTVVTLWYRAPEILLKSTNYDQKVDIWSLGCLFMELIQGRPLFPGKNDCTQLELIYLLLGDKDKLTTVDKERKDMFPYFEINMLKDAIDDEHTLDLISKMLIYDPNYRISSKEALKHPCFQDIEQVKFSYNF
Calcium-dependent protein kinase 1 (Plasmodium falciparum (isolate 3D7)), sequence (P62344 whole entry, looked up): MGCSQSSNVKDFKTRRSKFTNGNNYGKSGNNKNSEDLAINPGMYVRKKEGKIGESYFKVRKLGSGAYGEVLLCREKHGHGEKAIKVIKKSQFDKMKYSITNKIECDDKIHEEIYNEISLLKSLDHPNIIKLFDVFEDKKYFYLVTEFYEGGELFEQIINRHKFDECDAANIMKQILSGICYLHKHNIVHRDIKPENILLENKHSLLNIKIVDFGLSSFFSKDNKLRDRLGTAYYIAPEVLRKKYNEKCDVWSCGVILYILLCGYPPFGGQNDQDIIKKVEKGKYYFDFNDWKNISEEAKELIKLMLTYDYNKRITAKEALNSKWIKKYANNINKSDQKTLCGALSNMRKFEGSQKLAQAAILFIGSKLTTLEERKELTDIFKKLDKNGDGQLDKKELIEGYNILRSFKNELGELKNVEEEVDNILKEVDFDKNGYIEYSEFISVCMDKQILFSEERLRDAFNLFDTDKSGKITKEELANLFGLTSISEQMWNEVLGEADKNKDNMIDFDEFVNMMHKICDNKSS

Structure (SMILES) | growth inhibition [1] | inhibition [2] | inhibition [3] | growth inhibition [4] | outcome [5] | outcome [6] | outcome [7] | outcome [8]
COc1ccc(Nc2nccc(NCCNC(=O)Nc3ccccc3F)n2)cc1 | 4% | 4% | 1% | 85% (active) | inactive | inactive | inactive | inactive
Cc1ccc(C(=O)Cn2nc(-c3ccc(C)c(S(=O)(=O)N4CCCC4)c3)ccc2=O)cc1 | 70% (active) | -1% | -3% | 94% (active) | inactive | inactive | inactive | inactive
CN1CCN(CCCNc2ncc3c(-c4ccc(NC(=O)Nc5cc(C(F)(F)F)ccc5F)c(F)c4)nn(C)c3n2)CC1 | 94% (active) | 100% (active) | 1% | 98% (active) | inactive | inactive | inactive | inactive
Cc1noc(-c2cccs2)c1C(=O)NC(C)c1cccc2ccccc12 (centres undefined) | 95% (active) | -2% | -4% | 97% (active) | inactive | inactive | inactive | inactive
Cc1ccccc1C1CCN(C2CCC(NC(=O)/C=C/c3ccc(C#N)cc3)CC2)CC1 (centres undefined) | 13% | 39% | 0% | 87% (active) | inactive | inactive | inactive | inactive
COc1ccc(C=NNc2cc(C)nc3ccc(OC)cc23)c(OC)c1 | 95% (active) | 23% | -5% | 100% (active) | inactive | inactive | inactive | inactive
O=C(c1ccc(O)c(-c2cc(Cl)cc(Cl)c2)c1)N(CCO)CCO | 62% (active) | 1% | -9% | 94% (active) | inactive | inactive | inactive | inactive
Cc1ccc(NC(C)C(=O)Nc2ccccc2)cc1S(=O)(=O)N1CCCCCC1 (centres undefined) | 97% (active) | 12% | -4% | 99% (active) | inactive | inactive | inactive | inactive
CCOC(=O)/C(=N\OC(C)(C)C(=O)NCc1ccc(O)c(O)c1)c1csc(NC(c2ccccc2)(c2ccccc2)c2ccccc2)n1 | 99% (active) | 13% | -3% | 100% (active) | inactive | inactive | inactive | inactive
CCOc1ccc2c(NN=Cc3ccc(OC)c(OC)c3)cc(C)nc2c1 | 58% (active) | 22% | 2% | 100% (active) | inactive | inactive | inactive | inactive
CCC[C@@H]([C@@H](CC1CCC(C)CC1)C(=O)N[C@@H](CCCNc1ncccn1)C(=O)Nc1nccs1)N(O)C=O (some centres undefined) | 98% (active) | 10% | 5% | 98% (active) | inactive | inactive | inactive | inactive
CN(C)CCN(Cc1ccccc1-c1ccc(CNCCc2ccccc2)cc1)C(=O)NC1CCCCC1 | 89% (active) | 98% (active) | -1% | 88% (active) | inactive | inactive | inactive | inactive
CN1CCN(c2cccc(-c3nnc(-c4ccc(OCC(=O)NCc5cccc(C(F)(F)F)c5)c([N+](=O)[O-])c4)o3)c2)CC1 | 72% (active) | 25% | 2% | 90% (active) | inactive | inactive | inactive | inactive
COc1ccc(C2CC(=O)C3=C(C2)NC(C)=C(C(=O)OC2CCCC2)C3c2cccc(O)c2)cc1OC (centres undefined) | 98% (active) | 8% | -1% | 101% (active) | inactive | inactive | inactive | inactive
O=C(Nc1ccc(Cl)c(Cl)c1)Nc1ccc2nccc(N3CCN(Cc4ccccc4)CC3)c2c1 | 100% (active) | 31% | 1% | 101% (active) | inactive | inactive | inactive | inactive
Cc1noc(C)c1CN1CCCN(c2ccc3c(c2)CCN(Cc2ccc(-c4ncc[nH]4)cc2)CC3)CC1 | 39% | 1% | 2% | 98% (active) | inactive | inactive | inactive | inactive
C=CCc1cc(Cc2cnc(N)nc2N)c2ccc(C)nc2c1O | 3% | 51% (active) | 0% | 84% (active) | inactive | inactive | inactive | inactive
C=CCc1cc(C)ccc1OCCCON1C(N)=NC(N)=NC1(C)C | 96% (active) | 64% (active) | -6% | 96% (active) | inactive | inactive | inactive | inactive
CC(C)C[C@@H](CNC[C@H](CC(C)C)NC(=O)OC(C)(C)C)NC(=O)OC(C)(C)C | 58% (active) | 4% | 1% | 88% (active) | inactive | inactive | inactive | inactive

Structure (SMILES) | growth inhibition [1] | inhibition [2] | inhibition [3] | growth inhibition [4] | outcome [5] | outcome [6] | outcome [7] | outcome [8]
CN(C)CCCNc1ncnc2c1[nH]c1ccc(Br)cc12 | 19% | 3% | 3% | 100% (active) | inactive | inactive | inactive | inactive
CCN(CC)CCN(Cc1ccc(-c2ccc(C(F)(F)F)cc2)cc1)C(=O)Cn1c(CCc2c(F)ccc(F)c2F)nc(=O)c2ccccc21 | 62% (active) | 44% | -6% | 98% (active) | inactive | inactive | inactive | inactive
NC(=O)COc1c(C2CCN(CCCCNC(=O)c3ccc(-c4ccc(Cl)cc4)c(O)c3)CC2)ccc2c1CCCC2 | 72% (active) | 97% (active) | 4% | 101% (active) | inactive | inactive | inactive | inactive
Cc1ccccc1C1CCN(C2CCC(NC(=O)/C=C/c3cc(C(F)(F)F)ccc3F)CC2)CC1 (centres undefined) | 45% | 56% (active) | -2% | 100% (active) | inactive | inactive | inactive | inactive
Cc1cccc(C(=O)NCCCN2CCC(NC(=O)/C=C/c3ccc(Cl)c(Cl)c3)CC2)c1 | 23% | 39% | 1% | 98% (active) | inactive | inactive | inactive | inactive
CCc1cc(Cc2cnc(N)nc2N)cc(CC)c1OC | 12% | 3% | 8% | 90% (active) | inactive | inactive | inactive | inactive
Clc1ccccc1OCc1ccccn1 | 2% | 2% | -3% | 85% (active) | inactive | inactive | inactive | inactive
O=C(Nc1cccc(Cl)c1Cl)N[C@H]1CCN(CCCCCNC(=O)[C@@H]2C[C@H]2c2ccc(Cl)c(Cl)c2)C1 | -7% | 40% | -2% | 87% (active) | inactive | inactive | inactive | inactive
CCOc1cc(O)c(-c2nc(N)ncc2-c2ccc3c(c2)OCCO3)cc1CC | 68% (active) | -5% | -1% | 99% (active) | inactive | inactive | inactive | inactive
CCCN(CCC)CCCCC(C)Nc1c2ccc(Cl)cc2nc2ccc(OC)cc12 (centres undefined) | 100% (active) | 42% | -2% | 102% (active) | inactive | inactive | inactive | inactive
c1ccc(Oc2ccc(Nc3ccnc4ccc(-c5ccco5)cc34)cc2)cc1 | 32% | -4% | -1% | 87% (active) | inactive | inactive | inactive | inactive
CC(=O)Oc1c(C2C=CCCC2)c(OC(C)=O)c2ccccc2c1OC(C)=O (centres undefined) | 79% (active) | 10% | 7% | 95% (active) | inactive | inactive | inactive | inactive
c1ccc(Oc2ccc(Nc3ccnc4c(-c5ccccn5)cccc34)cc2)cc1 | 58% (active) | 31% | -8% | 100% (active) | inactive | inactive | inactive | inactive
CCOC(=O)c1c(CSc2ccccc2)oc2cc(CN(C)C)c(O)c(Cl)c12 | 70% (active) | 12% | -4% | 99% (active) | inactive | inactive | inactive | inactive
O=C(Nc1ccc(C(F)(F)F)cc1)c1ccc(S(=O)(=O)NC2CCCN(CC3CCCCC3)C2)cc1 (centres undefined) | -1% | 45% | -5% | 99% (active) | inactive | inactive | inactive | inactive
COc1cc(Nc2nccc(N3CCC(NC(=O)C4COc5ccccc5O4)C3)n2)cc(OC)c1OC (centres undefined) | 58% (active) | 5% | 5% | 90% (active) | inactive | inactive | inactive | inactive
Cc1nc(-c2cccc(C(=O)Nc3cnc4ccccc4c3)c2)no1 | 12% | 15% | -10% | 85% (active) | inactive | inactive | inactive | inactive
FC(F)(F)c1cccc(CNCC2CCN(CC3CCCCC3)CC2)c1 | 24% | 21% | 3% | 101% (active) | inactive | inactive | inactive | inactive
CN1CCCN(c2ccnc3cc4c(cc23)N(C(=O)c2ccc(Cl)c(Cl)c2)CC4)CC1 | 73% (active) | 20% | 2% | 101% (active) | inactive | inactive | inactive | inactive
